In PubChem BioAssay:
Inconclusive results are not listed. Calls of active or inactive are those of the source. Unless noted, the limit is not given here; nearly all actives have AC50 up to about 26 µM.

Tests used:
[1] = growth inhibition of DIPG glioma cells, dose response, cell-based, SU-DIPG-XVII, MIPE5.0, CellTiter-Glo, qHTS (AID 1347060); conditions: SU-DIPG-XVII viability, CellTiter-Glo ATP luminescence;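 as to AC50: cells exposed to compound for 48 hours before viability readout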
[2] = growth inhibition of DIPG glioma cells, dose response, cell-based, SU-DIPG-XIII, MIPE5.0, CellTiter-Glo, qHTS (AID 1347064; cut-off not given, nearly all actives have AC50 up to about 23 µM;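 as to AC50: cells exposed to compound for 48 hours before the viability read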); conditions: SU-DIPG-XIII viability, CellTiter-Glo ATP luminescence
[3] = viability loss in pontine glioma line – cell-based, SU-DIPG-XXV, MIPE5.0, CellTiter-Glo, qHTS, dose response (AID 1347065); conditions: CellTiter-Glo ATP luminescence;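 also: cells exposed to compound for 48 hours before ATP readout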
[4] = JHH-DIPG-1 glioma cell viability, MIPE5.0 library, CellTiter-Glo luminescence, qHTS (AID 1347067); conditions: JHH-DIPG-1 glioma viability, CellTiter-Glo ATP luminescence;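 also: cells exposed to compound for 48 hours before readout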
[5] = SU-DIPG-XXV glioma cell viability, MIPE5.0 library, qHTS (AID 1347068; cut-off not given, nearly all actives have IC50 up to about 30 µM;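 as to IC50: cells exposed to compound for 48 hours before viability readout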)
[6] = sensitizers of A549 cells to miR-34 induction, primary screen, imaging, A549 dox-inducible miR-34, nuclei and caspase counts (AID 1347080;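 active = compounds whose cell count with miR-34 switched on is under 0.7 times the count with it off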); conditions: A549 miR-34 inducible, Hoechst nuclei count, 48 h
[7] = survival rescue of mitochondrial mutant cells in low glucose, primary screen, MELAS cybrids, Rieske KO mouse fibroblasts, CellTiter-Glo (AID 1508586;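 active = mean z-score across replicates of 1.96 or higher in either the MELAS or the Rieske mutant cell line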;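 also: z relative to plate mean and SD of compound and empty wells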)
[8] = ovarian cancer cell viability with rucaparib, profiling panel, oncology-focused library, rucaparib conditional (AID 1508598;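 active = normalized viability below 100% at a tested concentration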); conditions: patient-derived ovarian cancer cells, CellTiter-Glo viability, 144 h, stronger effect = lower value

COC(C)(C)CCn1nc(Nc2c(C)cccc2C)c2cnc(Nc3ccc(OCCN4CCCC4)c(F)c3)nc21
active: AC50 [1] 16.6 µM | AC50 [2] 18.6 µM | AC50 [3] 14.8 µM | AC50 [4] 16.6 µM | IC50 [5] 16.6 µM

CCc1c(-c2ccccc2C)nc2c(C#N)c[nH]n2c1=O
inactive: outcome [1] | outcome [2] | outcome [3] | outcome [4] | outcome [5]

C=CC(=O)N1CC[C@@H](Oc2nc(Nc3ccc(N4CCC(N5CCN(C)CC5)CC4)cc3)c(C(N)=O)nc2CC)C1
active: AC50 [1] 1.15 µM | AC50 [2] 0.811 µM | AC50 [3] 0.91 µM | AC50 [4] 2.29 µM | IC50 [5] 4.56 µM

CN(C)C/C=C/C(=O)Nc1ccc(C(=O)N2CCC[C@@H](Nc3ncc(Cl)c(-c4c[nH]c5ccccc45)n3)C2)cc1
active: AC50 [1] 0.59 µM | AC50 [2] 0.295 µM | AC50 [3] 0.235 µM | AC50 [4] 0.332 µM | IC50 [5] 0.833 µM

CN(Cc1ccc(/C=C/C(=O)NO)cc1)CC12CC3CC(CC(C3)C1)C2
active: AC50 [1] 0.833 µM | AC50 [2] 0.372 µM | AC50 [3] 0.263 µM | AC50 [4] 0.332 µM | IC50 [5] 2.95 µM

NS(=O)(=O)NCCNc1nonc1C(=Nc1ccc(F)c(Br)c1)NO
inactive: outcome [1] | outcome [2] | outcome [3] | outcome [4] | outcome [5]

COc1ccc(C(=O)N2CCN(c3ccc4c(c3)CCC(=O)N4)CC2)cc1OC
inactive: outcome [1] | outcome [2] | outcome [3] | outcome [4] | outcome [5]

O=C(O)CCCCN(CCc1ccccc1OCc1ccc(CCc2ccccc2)cc1)Cc1ccc(C(=O)O)cc1
inactive: outcome [1] | outcome [2] | outcome [3] | outcome [4] | outcome [5]

O=C(CCCc1ccc2cccnc2n1)NCc1cc(-c2ccc(F)c(C(F)(F)F)c2)no1
inactive: outcome [1] | outcome [2] | outcome [3] | outcome [4] | outcome [5]

Cc1ccc(NC(=O)Nc2nnc(Sc3ncnc4cc(OCCCN5CCOCC5)ccc34)s2)cc1
inactive: outcome [5]
active: AC50 [1] 2.95 µM | AC50 [2] 2.63 µM | AC50 [3] 1.86 µM | AC50 [4] 2.35 µM

O=C(NC[C@H](O)CN1CCc2ccccc2C1)c1cc(NC2COC2)ncn1
inactive: outcome [2] | outcome [3] | outcome [4] | outcome [5]
active: AC50 [1] 23.5 µM

Nc1cc(C(F)(F)F)c(-c2nc(N3CCOCC3)nc(N3CCOCC3)n2)cn1
active: AC50 [1] 2.35 µM | AC50 [2] 3.72 µM | AC50 [3] 0.742 µM | AC50 [4] 2.35 µM | IC50 [5] 1.86 µM

Cc1cc(OCCCc2c3n(c4c(-c5c(C)nn(C)c5C)c(Cl)ccc24)[C@H](C)CN(c2cn(C)c4ccc(C(=O)O)cc24)C3=O)cc(C)c1Cl
active: AC50 [1] 0.833 µM | AC50 [2] 5.25 µM | AC50 [3] 0.468 µM | AC50 [4] 9.34 µM | IC50 [5] 3.72 µM

Cc1c[nH]c2nc(Nc3ccc(N4CCN(C)CC4)c(F)c3)nc(-c3cccc(CC#N)c3)c12
active: AC50 [1] 2.35 µM | AC50 [2] 4.17 µM | AC50 [3] 4.17 µM | AC50 [4] 3.72 µM | IC50 [5] 3.32 µM

NC(=O)/C(=C/n1cnc(-c2cc(C(F)(F)F)cc(C(F)(F)F)c2)n1)c1cncnc1
active: AC50 [1] 0.417 µM | AC50 [2] 2.09 µM | AC50 [3] 2.35 µM | AC50 [4] 11.8 µM | IC50 [5] 3.32 µM

COc1ccc(S(=O)(=O)N2CCc3cccc(-c4ccncc4)c32)cc1
active: AC50 [1] 0.468 µM | AC50 [2] 0.295 µM | AC50 [3] 0.332 µM | AC50 [4] 0.332 µM | IC50 [5] 0.833 µM

Cc1[nH]cnc1CN1CCN(C(=O)N[C@@H](CC(C)C)C(=O)O)[C@@H](Cc2ccccc2)C1=O
inactive: outcome [1] | outcome [2] | outcome [3] | outcome [4] | outcome [5]

CC(C)n1cc(-c2ccc3c(c2)N(C)CC3)c2c(NS(=O)(=O)c3ccn(C)n3)ccnc21
inactive: outcome [1] | outcome [2] | outcome [3] | outcome [4] | outcome [5]

N#Cc1ccc(N(Cc2ccc(Br)cc2)n2cnnc2)cc1
inactive: outcome [1] | outcome [2] | outcome [3] | outcome [4] | outcome [5]

C=CC(=O)Nc1cccc(Oc2nc(Nc3ccc(N4CCN(C)CC4)cc3)nc3ccsc23)c1
active: AC50 [1] 8.33 µM | AC50 [2] 13.2 µM | AC50 [3] 9.34 µM | AC50 [4] 10.5 µM | IC50 [5] 0.59 µM

Cn1ncc(Cl)c1-c1cc(C(=O)NC(CN)Cc2ccc(F)c(F)c2)oc1Cl (stereo not drawn)
active: AC50 [1] 14.8 µM | AC50 [2] 5.9 µM | AC50 [3] 0.661 µM | AC50 [4] 18.6 µM | IC50 [5] 16.6 µM

N#Cc1ccnc(Nc2cc(C3CCN(C4COC4)CC3)cc(N3CCC(F)(F)C3)n2)c1
active: AC50 [1] 2.63 µM | AC50 [2] 5.25 µM | AC50 [3] 1.48 µM | AC50 [4] 5.9 µM | IC50 [5] 11.8 µM

CN1CCN(c2ccc3nc(-c4cc(C(C)(C)C)c(OCCCC(=O)NCCCN=[N+]=[N-])c(C(C)(C)C)c4)[nH]c3c2)CC1
active: AC50 [1] 10.5 µM | AC50 [2] 13.2 µM | AC50 [3] 7.42 µM | AC50 [4] 11.8 µM | IC50 [5] 9.34 µM

COc1ccc(N2C(=O)N(c3c(C)cccc3Cl)Cc3cnc(Nc4ccc(C5CCN(C)CC5)cc4OC)nc32)nc1
active: AC50 [1] 3.72 µM | AC50 [2] 9.34 µM | AC50 [3] 9.34 µM | AC50 [4] 16.6 µM | IC50 [5] 14.8 µM

FC(F)(F)c1ccc(Nc2nc(-c3c(C(F)(F)F)nc4ccccn34)cs2)cc1
active: AC50 [1] 0.372 µM | AC50 [2] 14.8 µM | AC50 [3] 0.372 µM | AC50 [4] 1.86 µM | IC50 [5] 3.32 µM

CN(NC(=O)CC(=O)NN(C)C(=S)c1ccccc1)C(=S)c1ccccc1
active: AC50 [1] 0.0186 µM | AC50 [2] 0.00934 µM | AC50 [3] 0.0186 µM | AC50 [4] 0.00525 µM | z-score ([7]; MELAS cybrid survival, CellTiter-Glo 48 h, stronger effect = higher value) 2.12 | viability ([8]; at 0.000305 µM, OCI-P5x cells, with rucaparib 20 µM, 100% = cells with rucaparib alone) 83.3% | viability ([8]; at 0.000305 µM, OCI-P5x cells, without rucaparib) 88% | viability ([8]; at 0.00122 µM, OCI-P5x cells, with rucaparib 20 µM, 100% = cells with rucaparib alone) 80.6% | viability ([8]; at 0.00122 µM, OCI-P5x cells, without rucaparib) 75.2% | viability ([8]; at 0.00488 µM, OCI-P5x cells, with rucaparib 20 µM, 100% = cells with rucaparib alone) 82.9% | viability ([8]; at 0.00488 µM, OCI-P5x cells, without rucaparib) 81.1% | viability ([8]; at 0.0195 µM, OCI-P5x cells, with rucaparib 20 µM, 100% = cells with rucaparib alone) 88.5% | viability ([8]; at 0.0195 µM, OCI-P5x cells, without rucaparib) 84.6% | viability ([8]; at 0.0781 µM, OCI-P5x cells, with rucaparib 20 µM, 100% = cells with rucaparib alone) 98.6% | viability ([8]; at 0.0781 µM, OCI-P5x cells, without rucaparib) 81% | viability ([8]; at 0.313 µM, OCI-P5x cells, with rucaparib 20 µM, 100% = cells with rucaparib alone) 96% | viability ([8]; at 0.313 µM, OCI-P5x cells, without rucaparib) 95.1% | viability ([8]; at 1.25 µM, OCI-P5x cells, with rucaparib 20 µM, 100% = cells with rucaparib alone) 82.2% | viability ([8]; at 1.25 µM, OCI-P5x cells, without rucaparib) 97.2% | viability ([8]; at 5 µM, OCI-P5x cells, with rucaparib 20 µM, 100% = cells with rucaparib alone) 99% | viability ([8]; at 5 µM, OCI-P5x cells, without rucaparib) 98%
-2.56: z-score ([7]; Rieske KO mouse fibroblast survival, CellTiter-Glo 72 h)
5740: cell count ([6]; measured here: total cells without miR-34 induction)
1.14: fold change ([6]; measured here: relative caspase fold change +Dox/-Dox)
4660: cell count ([6]; measured here: total cells with miR-34 induction, stronger effect = lower value)
inactive: outcome [5] | fold change ([6]; stronger effect = lower value, cell number ratio, induced over uninduced) 0.813 | viability ([8]; at 0.000305 µM, OCI-C5x cells, with rucaparib 10 µM, 100% = cells with rucaparib alone) 121% | viability ([8]; at 0.000305 µM, OCI-C5x cells, without rucaparib) 108% | viability ([8]; at 0.00122 µM, OCI-C5x cells, with rucaparib 10 µM, 100% = cells with rucaparib alone) 135% | viability ([8]; at 0.00122 µM, OCI-C5x cells, without rucaparib) 131% | viability ([8]; at 0.00488 µM, OCI-C5x cells, with rucaparib 10 µM, 100% = cells with rucaparib alone) 143% | viability ([8]; at 0.00488 µM, OCI-C5x cells, without rucaparib) 129% | viability ([8]; at 0.0195 µM, OCI-C5x cells, with rucaparib 10 µM, 100% = cells with rucaparib alone) 151% | viability ([8]; at 0.0195 µM, OCI-C5x cells, without rucaparib) 131% | viability ([8]; at 0.0781 µM, OCI-C5x cells, with rucaparib 10 µM, 100% = cells with rucaparib alone) 140% | viability ([8]; at 0.0781 µM, OCI-C5x cells, without rucaparib) 122% | viability ([8]; at 0.313 µM, OCI-C5x cells, with rucaparib 10 µM, 100% = cells with rucaparib alone) 126% | viability ([8]; at 0.313 µM, OCI-C5x cells, without rucaparib) 133% | viability ([8]; at 1.25 µM, OCI-C5x cells, with rucaparib 10 µM, 100% = cells with rucaparib alone) 125% | viability ([8]; at 1.25 µM, OCI-C5x cells, without rucaparib) 123% | viability ([8]; at 5 µM, OCI-C5x cells, with rucaparib 10 µM, 100% = cells with rucaparib alone) 128% | viability ([8]; at 5 µM, OCI-C5x cells, without rucaparib) 121%
